# In PubChem BioAssay (NCI):
# This is part of a sample that, as a whole, favours compounds with a hit. Of some 83,000 tested, about 20% had one in any assay.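 The endpoint reported here, percent growth, reads 100 for growth as untreated, 0 for no net growth and -100 for all cells dead.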 A number with no mark means an inactive call. Calls of active or inactive are those of the source. Rule for the calls: active = growth percent below 10; inactive = the rest.
# Key:
# Assay in all cases: NCI-60 one-dose screen, 48 h (100 = growth as untreated, 0 = no growth, -100 = all killed)
# Details in all cases: 10 µM unless noted
# NCI-H23 lung = system: NCI-H23 lung
# NCI-H226 lung = system: NCI-H226 lung
# NCI-H322M lung = system: NCI-H322M lung
# HOP-62 NSCLC = system: HOP-62 NSCLC
# NCI-H460 lung = system: NCI-H460 lung
# HOP-92 NSCLC = system: HOP-92 NSCLC
# NCI-H522 lung = system: NCI-H522 lung
# A549/ATCC NSCLC = system: A549/ATCC NSCLC
# 786-0 renal = system: 786-0 renal
# DU-145 prostate = system: DU-145 prostate
# MALME-3M melanoma = system: MALME-3M melanoma
# MDA-MB-231 breast = system: MDA-MB-231 breast
# RXF 393 renal = system: RXF 393 renal
# SF-268 CNS = system: SF-268 CNS
# SF-295 CNS = system: SF-295 CNS
# SF-539 CNS = system: SF-539 CNS
# UACC-257 melanoma = system: UACC-257 melanoma
# M14 melanoma = system: M14 melanoma
# K-562 leukemia = system: K-562 leukemia
# COLO 205 colon = system: COLO 205 colon
Structure (SMILES),growth (NCI-H23 lung) [%],growth (NCI-H226 lung) [%],growth (NCI-H322M lung) [%],growth (HOP-62 NSCLC) [%],growth (NCI-H460 lung) [%],growth (HOP-92 NSCLC) [%],growth (NCI-H522 lung) [%],growth (A549/ATCC NSCLC) [%],growth (786-0 renal) [%],growth (DU-145 prostate) [%],growth (MALME-3M melanoma) [%],growth (MDA-MB-231 breast) [%],growth (RXF 393 renal) [%],growth (SF-268 CNS) [%],growth (SF-295 CNS) [%],growth (SF-539 CNS) [%],growth (UACC-257 melanoma),growth (M14 melanoma) [%],growth (K-562 leukemia) [%],growth (COLO 205 colon)
Nc1ccc(-c2cc3c(Nc4ccc(OCc5cccc(F)c5)c(Cl)c4)ncnc3s2)cc1,68.6,53.5,26.6,62.3,36.5,45.8,13.1,21.2,37.2,36.9,42.1,13.4,52.5,52.1,47.8,57.4,18.3%,51.9,,
Cc1cn(C2CCCCC2)c(=O)[nH]c1=O,115,101,129,109,117,97.4,97.8,101,107,163,120,103,113,108,111,109,102%,106,,
O=C(NCOC(O)C(Cl)(Cl)Cl)NCOC(O)C(Cl)(Cl)Cl (configuration not stated),102,95.7,91.7,91.6,112,119,82.8,97.5,99.2,,99.5,106,125,105,93.8,90.4,94.9%,100,22.2,
O=[N+]([O-])c1ccc(-c2cc3c(Nc4ccc(OCc5cccc(Cl)c5)c(Cl)c4)ncnc3s2)cc1,78.7,92.2,82.4,67.7,32,80.3,49.9,29.4,88.3,70.4,61.2,81.6,85.3,76.1,59.6,84,58.6%,35.9,,
CCOC(=O)C(=CNc1ccccc1[N+](=O)[O-])C(=O)OCC,99,88.1,96.3,107,105,80.6,89.5,88.5,97.2,,115,98.6,104,105,98.6,97.7,94.2%,118,96.7,
C[C@@H]1C(=O)N(C[C@H](Cc2ccccc2)NC(=O)OCc2ccccc2)[C@]1(Cc1ccccc1)C(=O)OC(C)(C)C,71.8,62.2,86.7,80.2,66.6,54.5,45,47.2,,87.1,79.5,66.4,71.2,65.7,69.6,87.1,66.1%,,40.5,62%
CCOc1cc(N)ccc1C(=O)NCCCN(CC)CC,87.9,93.6,100,98.3,110,90.6,98.2,104,100,,96.3,93.2,90.7,103,103,100,102%,96.1,80.3,
CCN(CC)CCCNC(=O)c1ccc(N)cc1,101,101,94.7,98.5,103,101,101,105,100,,94.3,104,110,102,99.3,106,92.9%,98.7,35.8,
CC1=NN(c2cccc(Cl)c2)C(=O)/C1=C\c1cn(CC(O)CN2CCCCC2)c2ccccc12 (configuration not stated),97.8,96.8,103,73.6,44.8,56.3,71.9,95.2,,96.7,32.9,41.4,67.1,72.6,62.4,96.1,-82.1% (active),,28.9,-58% (active)
